According to PubChem BioAssay AID1159580 (chemical genetic matrix, 2015):
The whole screen tested about 5,500 compounds, of which about 2,000 (36%) were called active. Another 18% or so got no clear call; they are omitted. Rule as the data show it: active = normalized growth mostly below about 0.91 (no sharp cut-off); inconclusive = no clear call, values can overlap the other calls; inactive = mostly above about 0.92. The list shows a part of the results.

Assay: chemical genetic growth profiling, strain panel (AID 1159580);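 also: tested at 20 µM; growth read once vehicle control cultures reached saturation at 30 °C; 1 = growth at the plate median or of vehicle wells; lower values mean less growth of the strain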
Conditions: S. cerevisiae deletion strains, growth OD
[1] = locus YAR019C, strain CDC15, hits give low values
[2] = locus YBL105C, strain PKC1, hits give low values
[3] = locus YBR135W, strain CKS1, hits give low values
[4] = locus YBR136W, strain MEC1, hits give low values
[5] = locus YBR160W, strain CDC28, hits give low values
[6] = locus YDL017W, strain CDC7, hits give low values
[7] = locus YDL028C, strain MPS1, hits give low values
[8] = locus YDL101C, strain DUN1, hits give low values
[9] = locus YDL108W, strain KIN28, hits give low values
[10] = locus YDL132W, strain cdc53, hits give low values
[11] = locus YDL214C, strain PRR2, hits give low values
[12] = locus YDR052C, strain DBF4, hits give low values
[13] = locus YDR054C, strain cdc34, hits give low values
[14] = locus YDR226W, strain ADK1, hits give low values
[15] = locus YDR477W, strain SNF1, hits give low values
[16] = locus YER123W, strain YCK3, hits give low values
[17] = locus YER133W, strain GLC7, hits give low values
[18] = locus YFL009W, strain cdc4, hits give low values
[19] = locus YFL029C, strain CAK1, hits give low values
[20] = locus YFR003C, strain YPI1, hits give low values
[21] = locus YFR019W, strain FAB1, hits give low values
[22] = locus YFR028C, strain CDC14, hits give low values
[23] = locus YGR040W, strain KSS1, hits give low values
[24] = locus YGR052W, strain FMP48, hits give low values
[25] = locus YGR092W, strain DBF2, hits give low values
[26] = locus YHR030C, strain SLT2, hits give low values
[27] = locus YHR079C, strain IRE1, hits give low values
[28] = locus YHR082C, strain KSP1, hits give low values
[29] = locus YHR205W, strain SCH9, hits give low values
[30] = locus YIL147C, strain SLN1, hits give low values
[31] = locus YJL095W, strain BCK1, hits give low values
[32] = locus YJL128C, strain PBS2, hits give low values
[33] = locus YJL157C, strain FAR1, hits give low values
[34] = locus YJR016C, strain ILV3, hits give low values
[35] = locus YJR066W, strain TOR1 (second series), hits give low values
[36] = locus YJR066W, strain TOR1, hits give low values
[37] = locus YKL048C, strain ELM1, hits give low values
[38] = locus YKL067W, strain YNK1, hits give low values
[39] = locus YKL101W, strain HSL1, hits give low values
[40] = locus YKL193C, strain SDS22, hits give low values
[41] = locus YKL203C, strain TOR2, hits give low values
[42] = locus YLR113W, strain HOG1, hits give low values
[43] = locus YLR133W, strain CKI1, hits give low values
[44] = locus YLR403W, strain SFP1, hits give low values
[45] = locus YML070W, strain DAK1, hits give low values
[46] = locus YMR001C, strain CDC5, hits give low values
[47] = locus YMR205C, strain PFK2 (second series), hits give low values
[48] = locus YMR277W, strain FCP1, hits give low values
[49] = locus YNL006W, strain LST8, hits give low values
[50] = locus YNL020C, strain ARK1, hits give low values
[51] = locus YNL161W, strain CBK1, hits give low values
[52] = locus YNL183C, strain NPR1, hits give low values
[53] = locus YNL207W, strain RIO2, hits give low values
[54] = locus YNL222W, strain SSU72, hits give low values
[55] = locus YNL307C, strain MCK1 (second series), hits give low values
[56] = locus YOL078W, strain AVO1, hits give low values
[57] = locus YOL136C, strain PFK27, hits give low values
[58] = locus YOR061W, strain CKA2, hits give low values
[59] = locus YOR119C, strain RIO1, hits give low values
[60] = locus YOR231W, strain MKK1, hits give low values
[61] = locus YOR329C, strain SCD5, hits give low values
[62] = locus YPL031C, strain PHO85, hits give low values
[63] = locus YPL153C, strain RAD53, hits give low values
[64] = locus YPL204W, strain HRR25, hits give low values
[65] = locus YPL209C, strain IPL1, hits give low values
[66] = locus YPL256C, strain CLN2, hits give low values
[67] = locus YPR025C, strain CCL1, hits give low values
[68] = locus YPR106W, strain ISR1, hits give low values
[69] = locus YPR111W, strain DBF20, hits give low values
[70] = strain NNK1, hits give low values
[71] = strain TSCII, hits give low values

Measured: normalized growth

Cc1cc(C(=O)O/N=C(/N)CSc2ncccc2C(F)(F)F)no1
active: [42] 0.789 | [66] 0.824
inactive: [1] 0.997 | [2] 0.993 | [3] 0.994 | [4] 0.992 | [5] 0.988 | [6] 0.995 | [7] 0.993 | [8] 1.01 | [9] 0.996 | [10] 0.99 | [11] 0.999 | [12] 0.998 | [13] 0.989 | [14] 0.991 | [15] 1 | [16] 1.01 | [17] 1.01 | [18] 0.999 | [19] 0.998 | [20] 0.993 | [21] 1 | [22] 0.994 | [23] 1.02 | [24] 0.995 | [25] 1.02 | [26] 0.957 | [27] 0.772 | [28] 1.17 | [29] 1 | [30] 0.991 | [31] 0.841 | [32] 0.983 | [33] 1.01 | [34] 0.997 | [35] 1 | [36] 1.14 | [37] 1.01 | [38] 0.993 | [39] 1 | [40] 0.989 | [41] 1.08 | [43] 1.01 | [44] 1.02 | [45] 0.995 | [46] 0.997 | [47] 1.02 | [48] 0.994 | [49] 0.999 | [50] 1.01 | [51] 0.996 | [52] 0.933 | [53] 0.997 | [54] 0.978 | [55] 1.01 | [56] 0.998 | [57] 1.01 | [58] 1.02 | [59] 1.04 | [60] 0.792 | [61] 0.995 | [62] 1 | [63] 0.997 | [64] 1.01 | [65] 0.992 | [67] 0.999 | [68] 0.997 | [69] 0.993 | [70] 1.01 | [71] 0.99

N/C(CSc1ccc(Cl)cc1)=N/OC(=O)c1ccc(C(F)(F)F)cc1
inactive: [11] 0.798 | [12] 0.912 | [15] 0.798 | [16] 0.774 | [17] 0.853 | [20] 0.908 | [23] 0.816 | [24] 0.838 | [25] 0.805 | [27] 0.739 | [28] 0.788 | [29] 0.604 | [31] 0.7 | [32] 0.889 | [33] 0.826 | [35] 0.687 | [36] 0.651 | [37] 0.953 | [38] 0.826 | [39] 0.863 | [41] 0.859 | [43] 0.822 | [44] 0.761 | [45] 0.852 | [47] 0.836 | [50] 0.836 | [51] 0.9 | [52] 0.82 | [55] 0.786 | [57] 0.852 | [58] 0.803 | [59] 0.845 | [60] 0.791 | [62] 0.807 | [63] 0.811 | [64] 0.786
active: [1] 0.853 | [2] 0.895 | [3] 0.89 | [4] 0.889 | [5] 0.874 | [6] 0.893 | [7] 0.847 | [8] 0.867 | [9] 0.881 | [10] 0.886 | [13] 0.87 | [14] 0.867 | [18] 0.841 | [19] 0.853 | [21] 0.766 | [22] 0.86 | [26] 0.422 | [30] 0.876 | [34] 0.889 | [40] 0.885 | [42] 0.619 | [46] 0.866 | [48] 0.855 | [49] 0.892 | [53] 0.874 | [54] 0.872 | [56] 0.877 | [61] 0.9 | [65] 0.892 | [66] 0.647 | [67] 0.886 | [68] 0.875 | [69] 0.855 | [70] 0.862 | [71] 0.85
